{"source": "PubChem BioAssay AID1851", "about": "(National Center for Advancing Translational Sciences (NCATS), 2009)", "note": "Values joined by “and” are separate entries in the source; they are usually repeats but may differ in a detail not shown here. Equal entries are not always repeated. Among all 16,000 compounds or so, about 4,000 (25%) were called active. Another 26% or so got no clear call; they are omitted. These entries were drawn from the full list. Values without a mark were called inactive. Calls come from the whole dose curve; as a rule, active = well fitted curve in the direction sought with a large enough effect; inconclusive = small, poorly fitted or top-dose-only effect, or effect the other way; inactive = no such curve, though single readings can be large or run the other way. % is set by controls: 0 for no effect and ±100 for the full control effect.", "data": [{"target": "Cytochrome P450 2C9 (Homo sapiens) (UniProt P11712)", "sequence (P11712 whole entry, looked up)": "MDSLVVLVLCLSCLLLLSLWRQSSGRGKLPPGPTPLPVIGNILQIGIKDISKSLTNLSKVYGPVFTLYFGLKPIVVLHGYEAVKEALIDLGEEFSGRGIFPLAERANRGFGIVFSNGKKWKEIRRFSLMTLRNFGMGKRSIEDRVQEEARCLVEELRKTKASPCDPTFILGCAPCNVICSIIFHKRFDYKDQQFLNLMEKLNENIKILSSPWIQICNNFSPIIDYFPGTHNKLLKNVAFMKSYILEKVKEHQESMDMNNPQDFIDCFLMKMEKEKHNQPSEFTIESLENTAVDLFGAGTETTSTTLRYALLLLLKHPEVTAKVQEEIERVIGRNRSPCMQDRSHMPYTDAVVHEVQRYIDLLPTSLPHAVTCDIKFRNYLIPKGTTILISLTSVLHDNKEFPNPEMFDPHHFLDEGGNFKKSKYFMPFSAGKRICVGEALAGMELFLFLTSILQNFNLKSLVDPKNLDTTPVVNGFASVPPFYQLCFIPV", "assay": "Cytochrome panel assay with activity outcomes", "conditions": "recombinant CYP, pro-luciferin dealkylation, luminescence, p450-cyp2c9; series mostly up to 57.1 µM", "description": "The P450 gene superfamily is involved in the metabolism and clearance of xenobiotics. This assay used various human CYP P450 isozymes to measure the dealkylation of various pro-luciferin substrates to luciferin. The luciferin is then measured by luminescence after the addition of a luciferase detection reagent. Pro-luciferin substrate concentration in the assay was equal to its KM for its CYP P450 isozyme. Inhibitors and some substrates limit the production of luciferin, and decrease measured luminescence.\nNCGC Assay Protocol Summary:\n1, Reagent, 2 uL, Isozyme and Pro-Luciferin\n2, Library compounds, 23 nl, 40 uM to 0.24 nM dilution series\n3, Controls, 23 nl, Isozyme specific inhibitor\n4, Reagent, 2 uL, NADPH regeneration solution\n5, Incubation time, 60 min, Isozyme specific temperature\n6, Reagent, 4ul, Detection reagent\n7, Incubation time, 20 min, Isozyme specific temperature\n8, Detection, 1 sec, ViewLux luminescent read\nThe luciferase-based P450-GloTM Screening Systems were obtained from Promega (Madison, WI) for CYP 1A2 (V9770), CYP 2C9 (V9790), CYP2 C19 (V9880), CYP 2D6 (V9890), and CYP 3A4 Luciferin-PPXE (V9910) and were adapted for 1,536-well microplates and an automated protocol. The control compounds furafylline for 1A2 (F124), sulfaphenazole for CYP 2C9 (S0758), ketoconazole for CYP 2C19 (K1003), quinidine for 2D6 (Q3625), and ketoconazole for 3A4 (K1003) were purchased from Sigma Aldrich (St. Louis, MO). Recombinant P450 enzymes were obtained from baculovirus constructs expressed in insect cells (BD/Gentest).\nMedium-binding white solid Kalypsys plates used. Mixtures kept on ice. 1A2: 10 nM 1A2, 100 uM Luc-ME, 100 mM KPO4; 2C9: 10 nM 2C9, 100 uM Luc-H, 25 mM KPO4; 2C19: 5 nM 2C19, 10 uM Luc-H EGE, 50 mM KPO4; 2D6: 5 nM 2D6, 30 uM Luc-ME EGE, 100 mM KPO4; 3A4: 10 nM, 25 uM Luc-PPXE. All amounts are reflected in their final concentration, working concentration is 2x.\nNADPH regeneration solution: 1.3 mM NADP+, 3.3 mM glucose-6-phosphate, 3.3 mM MgCl2, 0.4 U/mL glucose-6-phosphate dehydrogenase for all isozymes, 200 mM KPO4 for 3A4. Mixture prepared at RT but kept on ice during automated run.\nRT incubation in auxilliary plate hotel for 1A2, 2D6, and 3A4; 37C for 2C9 and 2C19.\nKeywords: P450, CYP1A2, CYP2C19, CYP2C9, CYP2D6, CYP3A4, Luciferase, MLSMR, MLSCN, NIH Roadmap, qHTS, NCGC", "values": [{"smiles": "FC(F)(F)c1ccccc1-c1nccc(NCc2cccs2)n1", "activity, negative = inhibition": "-24.4% [at 2.29 µM]"}, {"smiles": "CCOC(=O)c1c(NC(=O)CSc2nnc(C)s2)sc2c1CCCCC2", "AC50": "11.2 µM (active)"}, {"smiles": "CS(=O)(=O)N1CCC2(CCCN(C(=O)Nc3cccc(F)c3)C2)CC1", "AC50": "inactive"}, {"smiles": "Cc1ccc(C(=O)NNC(=O)CSc2nnc3c(n2)[nH]c2ccc(F)cc23)cc1", "AC50": "5.62 µM (active)"}, {"smiles": "Cc1noc(C)c1-c1ccc2ncnc(NCc3cccs3)c2c1", "activity, negative = inhibition": "-7.45% [at 2.29 µM]"}, {"smiles": "O=C(Cc1ccccc1[N+](=O)[O-])NCCSCc1c(F)cccc1Cl", "AC50": "inactive"}, {"smiles": "COc1ccccc1-c1cncnc1NCc1cnc(C)cn1", "activity, negative = inhibition": "14.1% [at 2.29 µM]"}, {"smiles": "CC(C)(C)NC(=O)C(c1ccccn1)N(C(=O)C1CSC(=O)C1)c1ccc(F)cc1", "note": "(stereo not given)", "AC50": "inactive"}, {"smiles": "Clc1ccc2c(c1)N(CCCN1CCCC13CCCCC3)c1ccccc1S2", "activity, negative = inhibition": "10.5% [at 11.4 µM]"}, {"smiles": "COc1cccc(Cn2c(=O)cnc3cncnc32)c1", "AC50": "31.6 µM (active)"}, {"smiles": "COc1ccc(C(=O)N2CCC3(CCCN(C)C3)CC2)cc1", "AC50": "inactive"}, {"smiles": "CCN(CC)C(=O)CSc1nnc(CNc2ccc(F)cc2)o1", "AC50": "inactive"}, {"smiles": "CN(C)CC(O)COc1ccc(C(C)(C)c2ccc(OCC(O)CN(C)C)cc2)cc1", "note": "(stereo not given)", "AC50": "inactive"}, {"smiles": "CCN(CC)C(=S)SSC(=S)N(CC)CC", "AC50": "2.51 µM (active) and 398 nM (active)"}, {"smiles": "C[C@@H]1/C=C\\CC(=O)OC[C@H](C)C(=O)N[C@@H](C)C(=O)OC1", "activity, negative = inhibition": "5.57% [at 11.4 µM]"}, {"smiles": "CCOc1ccc(C2=[N+]([O-])C(C)(C)N(O)C2(C)C)cc1", "AC50": "inactive"}, {"smiles": "O=C1[C@@H]2[C@H]3[C@H](O)[C@H](O)C/C(=N/OC[C@@H](O)COCc4ccco4)[C@H]3CC[C@H]2C(=O)N1c1ccc(F)cc1F", "activity, negative = inhibition": "-12.6% [at 11.4 µM]"}, {"smiles": "Cc1ccccc1OCC(=O)Nc1sc(C(=O)Nc2cccc(C)c2C)c(C)c1C#N", "AC50": "inactive"}, {"smiles": "CC(C)C(CCNC(=O)CC(Cc1ccccc1)c1ccco1)c1ccco1", "note": "(stereo not given)", "AC50": "2.82 µM (active)"}, {"smiles": "COC(Cc1nnc(SC)n1-c1ccc(Cl)cc1)OC", "AC50": "inactive"}, {"smiles": "O=C(Nc1ccc(Cl)cc1Cl)c1cccc(N2C(=O)C=CC2=O)c1", "AC50": "11.2 µM (active)"}, {"smiles": "COc1ccc(OC)c(NC(=O)[C@H]2CC=CC[C@H]2C(=O)O)c1", "AC50": "inactive"}, {"smiles": "Cc1ccc(C(=O)Cn2nnc3c(sc4nc5c(c(-c6ccccc6)c43)CCC5)c2=O)cc1", "AC50": "3.55 µM (active)"}, {"smiles": "COc1ccc(NC(=O)N2CC[C@@]3(CCCN(C(=O)c4cc(C(F)(F)F)cc(C(F)(F)F)c4)C3)C2)cc1", "AC50": "inactive"}, {"smiles": "Cc1c(/N=C/c2ccco2)n(Cc2ccccc2)c2ccccc12", "AC50": "14.1 µM (active)"}, {"smiles": "C#CCN(C)CCCOc1ccc(Cl)cc1Cl", "AC50": "inactive"}, {"smiles": "O=C(O)c1ccc(C(=O)c2ccccc2C(=O)O)cc1C(=O)O", "activity, negative = inhibition": "-6.86% [at 11.4 µM]"}, {"smiles": "CCn1c(COc2ccccc2)nnc1SCC(=O)c1cccc([N+](=O)[O-])c1", "AC50": "22.4 µM (active)"}, {"smiles": "CNCCc1ccccn1", "AC50": "inactive"}, {"smiles": "CC(=O)c1c(N=CN(C)C)nc(C)nc1-c1ccccc1", "AC50": "inactive"}, {"smiles": "CCOc1cc(CC(=O)N[C@@H](CC(C)C)c2ccccc2N2CCCCC2)ccc1C(=O)O", "activity, negative = inhibition": "-5.99% [at 25.6 µM]"}, {"smiles": "CCC(c1nnnn1CC1CCCO1)N(CCN1CCOCC1)Cc1cc2cc(C)ccc2[nH]c1=O", "note": "(stereo not given)", "AC50": "inactive"}, {"smiles": "C1CCC(N=C(NC23CC4CC(CC(C4)C2)C3)N2CCOCC2)CC1", "AC50": "inactive"}, {"smiles": "Cc1ccc2[nH]c3nc(CCCn4ccnc4-c4ccccc4)nnc3c2c1", "activity, negative = inhibition": "-17.6% [at 11.4 µM]"}, {"smiles": "CC1(C)[C@@H]2CC[C@]1(C)[C@@H](OC(=O)CSC#N)C2", "activity, negative = inhibition": "-16.1% [at 11.4 µM]"}, {"smiles": "CC(C)(C)C(=O)NC(=S)NCCc1ccccc1", "AC50": "11.2 µM (active)"}, {"smiles": "C/C(CCc1ccc2c(c1)OCO2)=N\\N=C1\\NC(=O)CC(C(=O)Nc2ccccc2)S1", "note": "(stereo not given)", "AC50": "7.94 µM (active)"}, {"smiles": "CC(C)(C)NC(=S)Nc1ccc(Nc2ccccc2)cc1", "AC50": "7.08 µM (active)"}, {"smiles": "COc1ccccc1-c1cc(Nc2ccn[nH]2)ncn1", "activity, negative = inhibition": "-3.07% [at 2.29 µM]"}, {"smiles": "COc1ccc(NC(=O)N2CCC3(CC2)CCN(C(=O)c2ccco2)CC3)cc1", "AC50": "inactive"}, {"smiles": "Cc1ccc(S(=O)(=O)ON=C2CCN(S(=O)(=O)c3ccccc3)CC2)cc1", "AC50": "inactive"}, {"smiles": "CO[C@]1(NC(=O)C2SC(=C(C(N)=O)C(=O)O)S2)C(=O)N2C(C(=O)O)=C(CSc3nnnn3C)CS[C@H]21", "note": "(stereo not given in full)", "AC50": "inactive"}, {"smiles": "CO[C@]1(NC(=O)Cc2cccs2)C(=O)N2C(C(=O)O)=C(COC(N)=O)CS[C@H]21", "AC50": "inactive"}, {"smiles": "COc1cccc(C(c2c(C)[nH]n(-c3ccccc3)c2=O)c2c(C)[nH]n(-c3ccccc3)c2=O)c1O", "AC50": "inactive"}, {"smiles": "CC(=O)OCC1=C(C(=O)O)N2C(=O)[C@@H](NC(=O)CSc3ccncc3)[C@@H]2SC1", "AC50": "inactive"}, {"smiles": "CCOc1cc2[nH]c(=O)n(CCCC(=O)NCc3ccc(OC)cc3)c(=O)c2cc1OCC", "AC50": "4.47 µM (active)"}, {"smiles": "Cc1ccc(Cn2nc(C)c(NC(=O)c3cc(-c4ccco4)on3)c2C)cc1", "AC50": "12.6 µM (active)"}, {"smiles": "Cc1cccc(NC(=S)Nc2ccc(Br)cc2)c1", "AC50": "inactive"}, {"smiles": "CCNc1ncc2nc(CCc3ccccc3)c(=O)n(C)c2n1", "AC50": "12.6 µM (active)"}, {"smiles": "Cc1cnn(-c2cc(N/N=C/c3ccccc3)ncn2)c1", "AC50": "inactive"}]}]}
